# Assay results published in PubChem BioAssay (NCI).
# Several values for one entry are separate records, joined by “and”; a condition that tells them apart may be missing. Equal values may be shown once. About 83,000 compounds went through this panel and 20% of them were active in at least one assay; those are over-represented in the sample as a whole.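 How to read the values: 0–100, growth inhibition (40 = 60% inhibited); 0, no net growth; -100 to 0, cell death (-40 = 40% of starting cells died; -100 = all dead).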 Activity calls are given as the source filed them. The calls were made as follows: active = growth percent below 10; inactive = the rest.
# Experiments:
# Assay in all cases: NCI-60 one-dose screen, 48 h (100 = growth as untreated, 0 = no growth, -100 = all killed)
# Conditions in all cases: 10 µM unless noted
# NCI-H23 lung = system: NCI-H23 lung
# NCI-H226 lung = system: NCI-H226 lung
# NCI-H322M lung = system: NCI-H322M lung
# HOP-62 NSCLC = system: HOP-62 NSCLC
# NCI-H460 lung = system: NCI-H460 lung
# HOP-92 NSCLC = system: HOP-92 NSCLC
# NCI-H522 lung = system: NCI-H522 lung
# A549/ATCC NSCLC = system: A549/ATCC NSCLC
# 786-0 renal = system: 786-0 renal
# COLO 205 colon = system: COLO 205 colon
# DU-145 prostate = system: DU-145 prostate
# K-562 leukemia = system: K-562 leukemia
# MALME-3M melanoma = system: MALME-3M melanoma
# MDA-MB-231 breast = system: MDA-MB-231 breast
# RXF 393 renal = system: RXF 393 renal
# SF-268 CNS = system: SF-268 CNS
# SF-295 CNS = system: SF-295 CNS
# SF-539 CNS = system: SF-539 CNS
# UACC-257 melanoma = system: UACC-257 melanoma
# M14 melanoma = system: M14 melanoma
SMILES,growth (NCI-H23 lung),growth (NCI-H226 lung),growth (NCI-H322M lung),growth (HOP-62 NSCLC),growth (NCI-H460 lung),growth (HOP-92 NSCLC),growth (NCI-H522 lung),growth (A549/ATCC NSCLC),growth (786-0 renal),growth (COLO 205 colon),growth (DU-145 prostate),growth (K-562 leukemia),growth (MALME-3M melanoma),growth (MDA-MB-231 breast),growth (RXF 393 renal),growth (SF-268 CNS),growth (SF-295 CNS),growth (SF-539 CNS),growth (UACC-257 melanoma),growth (M14 melanoma)
O=C1C2=C(C(=O)c3ccccc31)C(O)(S(=O)(=O)O)C(O)(S(=O)(=O)O)C1N=CC=CC21 (stereo not given),31.8% (inactive) and 20.8% (inactive),57% (inactive) and 68.1% (inactive),44.8% (inactive) and 16.8% (inactive),42.1% (inactive) and 41.9% (inactive),12.2% (inactive) and 4.17% (active),-2.69% (active),24.8% (inactive) and -11.8% (active),35.8% (inactive) and 22.1% (inactive),32.7% (inactive) and 20.3% (inactive),50.3% (inactive),64.2% (inactive) and 48% (inactive),13.5% (inactive) and 40% (inactive),73% (inactive) and 62.1% (inactive),58.3% (inactive) and 47.6% (inactive),76.7% (inactive) and 58.1% (inactive),52.2% (inactive) and 36.5% (inactive),6.52% (active) and 15.4% (inactive),25.4% (inactive) and 20.8% (inactive),71.4% (inactive) and 35.3% (inactive),42.9% (inactive)
O[C@H](c1cc(C(F)(F)F)nc2c(C(F)(F)F)cccc12)[C@@H]1CCCCN1,79.2% (inactive) and 77.8% (inactive),93.5% (inactive) and 58.9% (inactive),68.6% (inactive) and 52% (inactive),71.3% (inactive) and 74.6% (inactive),27.7% (inactive) and 23.6% (inactive),9.97% (active) and -8.33% (active),58.4% (inactive) and 22.8% (inactive),56.9% (inactive) and 67.1% (inactive),42.4% (inactive) and 56.6% (inactive),62.3% (inactive) and 60.5% (inactive),67% (inactive) and 70.2% (inactive),8.6% (active) and 11.9% (inactive),89.6% (inactive) and 82.2% (inactive),15.1% (inactive) and 17.7% (inactive),44% (inactive) and 43.3% (inactive),57.9% (inactive) and 56.6% (inactive),93.6% (inactive),81.1% (inactive) and 75.6% (inactive),58.1% (inactive) and 75.4% (inactive),67.2% (inactive) and 71.8% (inactive)
CC1=C(/C=C/C(C)=C/C=C/C(C)=C/C(=O)O)C(C)(C)CCC1,86.6% (inactive) and 96.1% (inactive) and 98.3% (inactive),93% (inactive) and 92.1% (inactive) and 88.2% (inactive),94.2% (inactive) and 101% (inactive),73% (inactive) and 75.4% (inactive),91.2% (inactive) and 91.7% (inactive) and 90.6% (inactive),66.8% (inactive) and 77% (inactive) and 26.4% (inactive),64.8% (inactive) and 79.3% (inactive),73.4% (inactive) and 88.2% (inactive) and 80.3% (inactive),96.6% (inactive) and 85.6% (inactive) and 102% (inactive),108% (inactive) and 93.2% (inactive) and 145% (inactive),103% (inactive) and 83.3% (inactive),108% (inactive) and 89.5% (inactive),69.1% (inactive) and 35.6% (inactive) and 70.6% (inactive),78.1% (inactive) and 82.2% (inactive) and 85.1% (inactive),94.2% (inactive) and 89.6% (inactive) and 91.3% (inactive),91.7% (inactive) and 92.9% (inactive) and 101% (inactive),69.3% (inactive) and 88.1% (inactive) and 114% (inactive),88.7% (inactive) and 62.2% (inactive) and 86.1% (inactive),94.7% (inactive) and 82.5% (inactive) and 93.9% (inactive),109% (inactive) and 95.3% (inactive) and 91.5% (inactive)
CN(C)c1ccc(C(Cc2ccc3ccccc3n2)Cc2ccc3ccccc3n2)cc1,38.6% (inactive) and 65.5% (inactive),61.4% (inactive) and 71.9% (inactive),66.9% (inactive) and 86% (inactive),70.9% (inactive) and 84.4% (inactive),26.5% (inactive) and 73.7% (inactive),-4.12% (active) and 50.7% (inactive),45.3% (inactive) and 90.3% (inactive),45% (inactive) and 91.1% (inactive),31.4% (inactive) and 90.9% (inactive),43.5% (inactive),81.9% (inactive),29.8% (inactive) and 85.6% (inactive),64.8% (inactive) and 106% (inactive),58.2% (inactive) and 64% (inactive),73.6% (inactive) and 85.5% (inactive),68.3% (inactive) and 95.3% (inactive),24.7% (inactive) and 64.9% (inactive),67.6% (inactive) and 106% (inactive),32.4% (inactive) and 99% (inactive),27.2% (inactive) and 75.5% (inactive)
CNC(=O)c1ccc(C)c(-n2c(C)cc(OCc3ccc(F)cc3F)c(Br)c2=O)c1,66% (inactive) and 74.1% (inactive),67.2% (inactive) and 64.6% (inactive),86.3% (inactive) and 92.8% (inactive),69.8% (inactive) and 89% (inactive),80.3% (inactive) and 97.2% (inactive),64.3% (inactive) and 90.9% (inactive),52.3% (inactive) and 47.1% (inactive),63.4% (inactive) and 63.2% (inactive),85.9% (inactive) and 84.2% (inactive),61% (inactive) and 91.8% (inactive),91.6% (inactive) and 95.9% (inactive),43% (inactive) and 80.7% (inactive),98.9% (inactive) and 95.9% (inactive),88.8% (inactive) and 93.1% (inactive),87.7% (inactive),81.6% (inactive) and 84.2% (inactive),68.9% (inactive) and 78.3% (inactive),89.5% (inactive) and 88.2% (inactive),70.5% (inactive),76.6% (inactive) and 98.4% (inactive)
CN(C)CCC(=O)c1ccc(Cl)cc1,109% (inactive) and 86.8% (inactive),99.3% (inactive) and 110% (inactive),110% (inactive) and 116% (inactive),112% (inactive) and 115% (inactive),113% (inactive) and 114% (inactive),86.4% (inactive) and 124% (inactive),79.8% (inactive) and -84.6% (active),109% (inactive) and 107% (inactive),104% (inactive) and 106% (inactive),121% (inactive) and 118% (inactive),112% (inactive) and 133% (inactive),110% (inactive) and 91.3% (inactive),106% (inactive) and 122% (inactive),105% (inactive) and 107% (inactive),110% (inactive) and 121% (inactive),105% (inactive) and 107% (inactive),117% (inactive) and 126% (inactive),106% (inactive),103% (inactive) and 104% (inactive),98.6% (inactive) and 109% (inactive)
COc1ccccc1NC(=O)OCC#CCOC(=O)Nc1ccccc1OC,101% (inactive) and 95.5% (inactive),97.8% (inactive) and 90.5% (inactive),112% (inactive) and 98.4% (inactive),102% (inactive) and 91.8% (inactive),110% (inactive) and 94.7% (inactive),83.1% (inactive),80.2% (inactive) and 76.8% (inactive),101% (inactive) and 87% (inactive),108% (inactive) and 88.2% (inactive),107% (inactive) and 120% (inactive),146% (inactive) and 96.5% (inactive),75% (inactive) and 57.3% (inactive),96.6% (inactive),102% (inactive) and 105% (inactive),102% (inactive) and 90.3% (inactive),116% (inactive) and 89.4% (inactive),105% (inactive) and 94% (inactive),99.9% (inactive) and 91.6% (inactive),100% (inactive) and 91.1% (inactive),106% (inactive) and 95.5% (inactive)
